A selection: hits, their analogues and other compounds. The true share with any hit is near 1.4%.
LYPLA2 inh: LYPLA2 inhibitors, primary screen, counter-screen for PME1 inhibitor project, biochemical, fluorescence polarization, FP-Rh probe ABPP; Acyl-protein thioesterase 2 (Homo sapiens), O95372; recombinant LYPLA2; inhibition, % at 5.9 µM; 320,000 tested, 0.38% active; AID 2177, 2009;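 active = inhibition above the screen-wide mean plus 3 SD, limit set per campaign, cut at about 26% in these data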;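 note: 0% = LYPLA2 with DMSO and 100% = wells lacking LYPLA2 enzyme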
LYPLA1 counter: LYPLA1 inhibitors, primary screen, counter-screen for PME1 inhibitor project, biochemical, fluorescence polarization, FP-Rh probe ABPP; Acyl-protein thioesterase 1 (Homo sapiens), O75608; recombinant LYPLA1; inhibition, % at 5.9 µM; 320,000 tested, 0.16% active;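 active = inhibition above the mean of all tested compounds plus 3 SD, set per campaign, cut at about 14% in these data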;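 note: inhibitors block serine hydrolase probe labeling of LYPLA1 so polarization falls; 0% = enzyme with DMSO and 100% = wells lacking LYPLA1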
ZTA DNA inh: counter-screen for EBNA-1 inhibitors: inhibitors of Epstein-Barr virus ZTA; P03206; ZTA-DNA binding, fluorescence polarization; inhibition, % at 11 µM; 320,000 tested, 0.15% active; in the data active = inhibition above about 33%
LANA-H2A inh: blockers of LANA interaction with H2A/H2B – biochemical, FP readout, HTS, primary screen. cell-free LANA-H2A/H2B peptide, fluorescence polarization. inhibition, % (test concentration not listed). 320,000 tested, 0.6% active; in the data active = inhibition mostly above about 10%, no sharp cut-off; inactive = mostly below about 6.7%
EBNA-1 inhibitor: EBNA-1 DNA-binding inhibitors, primary screen, biochemical, fluorescence polarization; 300,000 tested, 0.34% active; AID 1950, 2009; inhibition, % at 14.8 µM; in the data active = inhibition above about 28%
EBNA-1 confirm: EBNA-1 DNA-binding inhibitors, retest, confirmation, biochemical, fluorescence polarization, triplicate; inhibition, % at 14.8 µM; 830 tested, 35% active; Recombinant EBNA-1 DBD, Cy5-DNA fluorescence polarization; shares compounds with EBNA-1 inhibitor;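 active = mean inhibition across replicates above a set limit taken from the earlier primary screen, cut at about 28% in these data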;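 note: plate controls were EBNA-1 protein with DMSO for no effect and wells lacking EBNA-1 for full effect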
ZTA DNA inh trip: EBV Zta DNA binding inhibitors, counter-screen for EBNA-1 inhibitor project, biochemical, fluorescence polarization, triplicate; shares compounds with EBNA-1 inhibitor; Zta-ZRE DNA binding, Cy5 fluorescence polarization; inhibition, % at 11.1 µM; 830 tested, under 10 active;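 active = mean inhibition over triplicates above a set limit taken from the primary EBNA-1 screen, cut at about 37% in these data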;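 note: purified full length Zta protein with Cy5 labeled ZRE DNA probe; 0% = Zta with DMSO and 100% = wells lacking Zta protein; inhibitors lower polarization by freeing the labeled DNA probe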
Numbers without * were called inactive.

What do the screens show for `Cc1ccc(NC(=O)CSc2nnc(-c3ccc(S(=O)(=O)N4CCCC4)cc3)o2)cc1C`?
LYPLA2 inh: -1; LYPLA1 counter: 3; ZTA DNA inh: -11; EBNA-1 inhibitor: 108*; EBNA-1 confirm: 56*; ZTA DNA inh trip: 194*

Results for CCOC(=O)c1ccc(NC(=O)Cn2c(-c3nonc3N)nc3ccccc32)cc1 ?
LYPLA2 inh: -16; LYPLA1 counter: -10; ZTA DNA inh: 27; LANA-H2A inh: -1; EBNA-1 inhibitor: 31*; EBNA-1 confirm: 32*; ZTA DNA inh trip: 19

How did CCCCN(C(C)=O)c1ccc(S(=O)(=O)NC2=NCCCCC2)cc1NC(C)=O do in these assays?
LANA-H2A inh: -5

What do the screens show for `Cc1ccc(C(=O)Cn2cnc3ccccc3c2=O)cc1`?
LYPLA2 inh: 24; LYPLA1 counter: -4; ZTA DNA inh: -7; LANA-H2A inh: 5; EBNA-1 inhibitor: -7

Results for CCC1CCCCN1CCCNC(=O)c1cc2c(=O)oc3ccc(C)cc3c2s1 (stereo unspecified) ?
LYPLA2 inh: -6; LYPLA1 counter: -4; ZTA DNA inh: 8; LANA-H2A inh: 0; EBNA-1 inhibitor: -9

Results for CCOc1ccc(C(=O)NC(=S)Nc2cccnc2)cc1[N+](=O)[O-] ?
LYPLA2 inh: 7; LYPLA1 counter: 2; ZTA DNA inh: -4; LANA-H2A inh: 5; EBNA-1 inhibitor: -10

How did CCC/C(=N\NC(=O)C1CC1)c1ccccc1 do in these assays?
LYPLA2 inh: -2; LYPLA1 counter: 2; ZTA DNA inh: 5; LANA-H2A inh: 7; EBNA-1 inhibitor: -3

Results for COc1ccc(/C=C(\C#N)C(=O)OCC(=O)Nc2c(C)cccc2C)cc1 ?
LYPLA2 inh: 3; LYPLA1 counter: -2; ZTA DNA inh: -8; LANA-H2A inh: -7; EBNA-1 inhibitor: 18

How did CCOCCCn1c(=S)[nH]c2cc(C(=O)NC3CCCC(C)C3C)ccc2c1=O (stereo unspecified) do in these assays?
LYPLA2 inh: 1; LYPLA1 counter: 0; ZTA DNA inh: 10; LANA-H2A inh: -6; EBNA-1 inhibitor: 8

What do the screens show for `CCOC(=O)c1[nH]ncc1CN1CCc2ccc(NC(=O)C3CCCO3)cc2C1` (stereo unspecified)?
LYPLA2 inh: -3; LYPLA1 counter: 0; ZTA DNA inh: 4; LANA-H2A inh: 0; EBNA-1 inhibitor: 5

What do the screens show for `CC(=O)c1cccc(NC(=O)c2ccc(-c3ccccc3[N+](=O)[O-])o2)c1`?
LYPLA2 inh: -4; LYPLA1 counter: -6; ZTA DNA inh: 8; LANA-H2A inh: -3; EBNA-1 inhibitor: 36*; EBNA-1 confirm: 4; ZTA DNA inh trip: 17

Results for CC(C)Cc1ccc(C(C)C(N)=NCCc2ccccc2)cc1 (stereo unspecified) ?
LANA-H2A inh: -3

How did O=C(Cn1nnc(-c2ccccc2NC(=O)c2ccccc2)n1)Nc1ccc2c(c1)OCCO2 do in these assays?
LYPLA2 inh: -2; LYPLA1 counter: -5; ZTA DNA inh: 10; LANA-H2A inh: -1; EBNA-1 inhibitor: 61*; EBNA-1 confirm: 60*; ZTA DNA inh trip: 4

How did CN(CC(=O)Nc1ccc(N2CCOCC2)cc1)CC(=O)Nc1ccc(Cl)cc1[N+](=O)[O-] do in these assays?
LYPLA2 inh: 4; LYPLA1 counter: 3; ZTA DNA inh: -13; LANA-H2A inh: -4; EBNA-1 inhibitor: -3

What do the screens show for `O=C(NOC(=O)c1c(F)cccc1Cl)c1ccc(Cl)c(Cl)c1`?
LYPLA2 inh: 2; LYPLA1 counter: -1; ZTA DNA inh: -19; LANA-H2A inh: 1; EBNA-1 inhibitor: 2

What do the screens show for `Cc1ccc(NC(=O)Cn2c(=O)n(CCCC(=O)NCc3ccco3)c(=O)c3ccccc32)cc1`?
LYPLA2 inh: 2; LYPLA1 counter: -1; ZTA DNA inh: -5; LANA-H2A inh: 2; EBNA-1 inhibitor: 38*; EBNA-1 confirm: 45*; ZTA DNA inh trip: -7

Results for CC(=O)c1sc(NC(=O)COc2ccc(Br)cc2)nc1C ?
LYPLA2 inh: -5; LYPLA1 counter: -1; ZTA DNA inh: -2; LANA-H2A inh: 4; EBNA-1 inhibitor: 43*; EBNA-1 confirm: 18; ZTA DNA inh trip: -1

What do the screens show for `Cc1ccc(S(=O)(=O)N(C)C)cc1NC(=O)COC(=O)CCCOc1ccccc1`?
LYPLA2 inh: 6; LYPLA1 counter: -3; ZTA DNA inh: -8; LANA-H2A inh: -11; EBNA-1 inhibitor: 72*; EBNA-1 confirm: -9; ZTA DNA inh trip: -1

How did O=C(N/N=C/c1ccc2c(c1)OCO2)c1cc2ccccc2o1 do in these assays?
LYPLA2 inh: 1; LYPLA1 counter: -2; ZTA DNA inh: 2; LANA-H2A inh: -2; EBNA-1 inhibitor: 30*; EBNA-1 confirm: 13; ZTA DNA inh trip: 3

Results for O=C(O)c1ccccc1-c1ccccc1C(=O)NCc1cccc(C(F)(F)F)c1 ?
LYPLA2 inh: -2; LYPLA1 counter: -1; ZTA DNA inh: 2; LANA-H2A inh: 18*; EBNA-1 inhibitor: -7

Results for CC(=O)Nc1ccc(NC(=O)Cc2sc(-c3cccnc3)nc2-c2ccc(C)cc2)cc1 ?
LYPLA2 inh: -2; LYPLA1 counter: -1; ZTA DNA inh: 4; LANA-H2A inh: 1; EBNA-1 inhibitor: 54*; EBNA-1 confirm: 52*; ZTA DNA inh trip: 7

What do the screens show for `Cc1cc(C(=O)N/N=C/c2cc(N=Nc3ccccc3)ccc2O)n[nH]1`?
LYPLA2 inh: 5; LYPLA1 counter: -9; ZTA DNA inh: 17; LANA-H2A inh: -2; EBNA-1 inhibitor: 75*; EBNA-1 confirm: -7; ZTA DNA inh trip: 38*

How did Cc1cccc(OCCCC(=O)Nc2ccc(Cl)c(S(=O)(=O)N3CCOCC3)c2)c1 do in these assays?
LYPLA2 inh: -6; LYPLA1 counter: -8; ZTA DNA inh: 5; LANA-H2A inh: 1

How did Cc1cc(Cl)ccc1NC(=O)COC(=O)c1c(C)noc1C do in these assays?
LYPLA2 inh: 1; LYPLA1 counter: 1; ZTA DNA inh: -14; LANA-H2A inh: 2

Results for Cc1ccc2[nH]c3c(=O)n(Cc4ccncc4)cnc3c2c1 ?
LYPLA2 inh: -3; LYPLA1 counter: -4; ZTA DNA inh: -8; LANA-H2A inh: 3; EBNA-1 inhibitor: -5

Bioassay records: PubChem BioAssay, several laboratories
